Results taken from PubChem BioAssay (EPA / NIEHS).
Active and inactive are the calls of the source. How the source made its calls: active means hit-call score of the fitted dose curve at least 0.9, where 1 is the maximum; inactive means score below 0.9.

Experiments:
[1] = ATG_GLI_CIS: Attagene CIS-FACTORIAL HepG2 Assay for human Zinc Finger Protein GLI1 (AID 2282945); details: HepG2, Attagene cis-factorial reporter mRNA, GLI element; actives raise or lower the signal
Method in brief: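 HepG2 cells transiently transfected with cis-promoter multiplexed reporter units report endogenous transcription factor activity. After 24 h chemical exposure, reporter mRNA was quantified by RT-PCR, 6-FAM labelling, HpaI digestion and capillary electrophoresis, with bidirectional fitting against DMSO.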

[2] = ATG_GRE_CIS: Attagene CIS-FACTORIAL HepG2 Assay for human Glucocorticoid Response Elements (GRE) (AID 2282947); details: HepG2 GRE cis-reporter, Attagene multiplex mRNA; actives raise or lower the signal
Method in brief: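 HepG2 cells transiently transfected with multiple cis-promoter reporter units measure endogenous TF activity; 24 h compound exposure. Reporter mRNA quantified by RT-PCR, FAM labelling, HpaI digestion and capillary electrophoresis; bidirectional fit vs DMSO baseline.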

[3] = ATG_ISRE_CIS: Attagene CIS-FACTORIAL HepG2 Assay for human Interferon Regulatory Factor 1 (IRF1) binding to an Interferon-Stimulated Response Element (ISRE) (AID 2282948); details: HepG2 ISRE cis-reporter (Attagene), mRNA transcription readout; actives raise or lower the signal
Method in brief: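 Cell-based cis-reporter assay; HepG2; 24 h exposure; reporter mRNA by RT-PCR plus capillary electrophoresis fluorescence; activity in either direction scored relative to DMSO.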

[4] = ATG_M_32_CIS: Attagene CIS-FACTORIAL HepG2 Assay for M32 Transcription Factor (Internal Marker) (AID 2282949); details: HepG2 Attagene cis-factorial M32 reporter, mRNA; actives raise or lower the signal;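 further: background control marker of the multiplexed CIS panel rather than a real target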
Method in brief: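 Internal background marker read-out: RT-PCR/capillary electrophoresis fluorescence of reporter transcripts from transiently transfected HepG2 cells after 24 h chemical exposure. Activity fitted bidirectionally relative to DMSO negative control.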

[5] = ATG_M_06_CIS: Attagene CIS-FACTORIAL HepG2 Assay for M06 Transcription Factor (Internal Marker) (AID 2282950); details: HepG2 Attagene CIS-FACTORIAL M06 internal marker reporter; actives raise or lower the signal
Method in brief: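 Terse: HepG2, transient MRTU transfection (FuGene 6), 24 h dosing; total RNA, oligo(dT) RT, PCR, FAM label, HpaI cut, capillary electrophoresis; bidirectional fit vs DMSO baseline; background-control endpoint.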

[6] = molecular target: Hypoxia-inducible factor 1-alpha (Homo sapiens) (UniProt Q16665); test: ATG_HIF1a_CIS: Attagene CIS-FACTORIAL HepG2 Assay for human Hypoxia Inducible Factor 1 (HIF1A) (AID 2282951); details: HepG2 Attagene cis-factorial HIF1a reporter transcription; actives raise or lower the signal
Chain of Hypoxia-inducible factor 1-alpha (Homo sapiens) (Q16665 whole entry, looked up): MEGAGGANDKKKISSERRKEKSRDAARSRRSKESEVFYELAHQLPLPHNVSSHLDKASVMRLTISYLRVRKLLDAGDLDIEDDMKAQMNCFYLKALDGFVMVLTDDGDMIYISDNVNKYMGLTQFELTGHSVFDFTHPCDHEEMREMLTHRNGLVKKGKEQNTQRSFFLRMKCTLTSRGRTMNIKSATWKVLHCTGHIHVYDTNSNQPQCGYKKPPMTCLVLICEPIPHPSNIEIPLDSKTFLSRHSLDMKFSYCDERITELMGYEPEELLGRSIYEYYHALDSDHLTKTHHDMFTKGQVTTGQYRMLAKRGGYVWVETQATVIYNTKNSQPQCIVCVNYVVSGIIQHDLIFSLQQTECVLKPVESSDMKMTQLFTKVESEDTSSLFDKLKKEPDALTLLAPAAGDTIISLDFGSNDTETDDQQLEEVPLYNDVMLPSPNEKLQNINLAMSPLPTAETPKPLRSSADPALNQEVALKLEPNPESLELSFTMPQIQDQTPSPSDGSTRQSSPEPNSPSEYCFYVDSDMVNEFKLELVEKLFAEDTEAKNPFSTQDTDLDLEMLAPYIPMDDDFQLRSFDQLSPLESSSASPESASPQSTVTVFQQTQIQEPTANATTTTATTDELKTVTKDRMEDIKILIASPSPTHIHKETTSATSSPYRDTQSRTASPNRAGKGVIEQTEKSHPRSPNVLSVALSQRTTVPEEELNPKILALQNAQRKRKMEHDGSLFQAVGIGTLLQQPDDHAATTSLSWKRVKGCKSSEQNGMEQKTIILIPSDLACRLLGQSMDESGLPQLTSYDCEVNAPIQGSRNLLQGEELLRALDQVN
Method in brief: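 HepG2 cells transiently transfected with multiple cis-regulated reporter transcription units measure endogenous transcription factor activity. After 24 h exposure, reporter mRNA is quantified by RT-PCR with 6-FAM labelling, HpaI digestion and capillary electrophoresis. Bidirectional fitting against DMSO.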

[7] = molecular target: Hepatocyte nuclear factor 6 (Homo sapiens) (UniProt Q9UBC0); test: ATG_HNF6_CIS: Attagene CIS-FACTORIAL HepG2 Assay for human Hepatocyte Nuclear Factor 6 (HNF6) (AID 2282952); details: HepG2 Attagene cis-factorial HNF6 reporter transcription; actives raise or lower the signal
Chain of Hepatocyte nuclear factor 6 (Homo sapiens) (Q9UBC0 whole entry, looked up): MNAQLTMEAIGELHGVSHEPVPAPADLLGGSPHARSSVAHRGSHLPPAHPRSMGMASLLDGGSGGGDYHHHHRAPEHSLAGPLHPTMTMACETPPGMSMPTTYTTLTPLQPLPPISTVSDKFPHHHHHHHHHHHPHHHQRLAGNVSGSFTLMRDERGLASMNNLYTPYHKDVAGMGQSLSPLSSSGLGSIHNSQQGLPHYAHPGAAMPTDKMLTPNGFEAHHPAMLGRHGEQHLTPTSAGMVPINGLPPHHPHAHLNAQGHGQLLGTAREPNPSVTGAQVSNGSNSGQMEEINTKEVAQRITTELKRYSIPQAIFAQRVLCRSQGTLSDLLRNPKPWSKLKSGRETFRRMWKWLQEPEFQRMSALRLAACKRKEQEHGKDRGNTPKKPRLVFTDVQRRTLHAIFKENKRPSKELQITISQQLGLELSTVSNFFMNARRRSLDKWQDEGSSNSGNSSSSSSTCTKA
Method in brief: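 HepG2 cells transiently transfected with cis-element-driven multiple reporter transcription units, dosed 24 h; reporter mRNA quantified by RT-PCR, FAM primer extension, HpaI digestion and capillary electrophoresis; bidirectional fit versus DMSO baseline.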

[8] = molecular target: Heat shock factor protein 1 (Homo sapiens) (UniProt Q00613); test: ATG_HSE_CIS: Attagene CIS-FACTORIAL HepG2 Assay for human Heat Shock Transcription Factor 1 (HSE) (AID 2282953); details: HepG2 HSE cis-reporter, Attagene RNA transcription; actives raise or lower the signal
Chain of Heat shock factor protein 1 (Homo sapiens) (Q00613 whole entry, looked up, the tested form may be a part): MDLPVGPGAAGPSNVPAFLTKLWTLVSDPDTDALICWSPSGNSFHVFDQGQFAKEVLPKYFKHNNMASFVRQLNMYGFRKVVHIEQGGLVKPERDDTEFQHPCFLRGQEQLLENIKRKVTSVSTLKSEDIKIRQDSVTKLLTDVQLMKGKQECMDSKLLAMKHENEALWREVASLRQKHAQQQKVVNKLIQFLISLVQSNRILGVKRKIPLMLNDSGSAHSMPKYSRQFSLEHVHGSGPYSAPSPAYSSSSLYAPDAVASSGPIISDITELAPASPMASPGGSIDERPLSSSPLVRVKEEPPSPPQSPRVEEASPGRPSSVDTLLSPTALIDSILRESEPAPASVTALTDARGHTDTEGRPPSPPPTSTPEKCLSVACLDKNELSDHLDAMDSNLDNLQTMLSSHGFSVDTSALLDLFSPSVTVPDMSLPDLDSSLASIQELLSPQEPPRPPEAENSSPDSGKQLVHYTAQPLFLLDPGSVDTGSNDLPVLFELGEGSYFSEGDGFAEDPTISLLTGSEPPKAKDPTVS
Method in brief: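 Read-out: fluorescence of reporter-specific RT-PCR fragments separated by capillary electrophoresis. HepG2 carrying transfected cis-element reporter units; 24 h dosing; activity fitted in both directions relative to DMSO baseline.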

[9] = ATG_MRE_CIS: Attagene CIS-FACTORIAL HepG2 Assay for human Metal Responsive Element (MRE) (AID 2282954); details: HepG2 MRE cis-reporter transcription, Attagene multiplex; actives raise or lower the signal
Method in brief: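 HepG2 cells transiently transfected with multiple cis-element reporter units measure endogenous MTF1-driven transcription. After 24 h compound exposure, reporter mRNA is quantified by RT-PCR with 6-FAM labelling, HpaI digestion and capillary electrophoresis; bidirectional fits versus DMSO.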

[10] = ATG_PBREM_CIS: Attagene CIS-FACTORIAL HepG2 Assay for human Phenobarbital-responsive Enhancer Module (PBREM) (AID 2282955); details: HepG2 PBREM cis-reporter, Attagene multiplexed transcription; actives raise or lower the signal
Method in brief: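 HepG2 cells transiently transfected with multiple cis-regulated reporter units measure endogenous transcription factor activity; 24 h compound exposure. Reporter mRNA quantified by RT-PCR, fluorescent labelling, HpaI digestion and capillary electrophoresis; bidirectional fit versus DMSO.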

[11] = molecular target: Paired box protein Pax-6 (Homo sapiens) (UniProt P26367); test: ATG_Pax6_CIS: Attagene CIS-FACTORIAL HepG2 Assay for human Paired Box 6 (PAX6) (AID 2282956); details: HepG2 CIS-FACTORIAL PAX6 reporter transcription, RNA readout; actives raise or lower the signal
Chain of Paired box protein Pax-6 (Homo sapiens) (P26367 whole entry, looked up): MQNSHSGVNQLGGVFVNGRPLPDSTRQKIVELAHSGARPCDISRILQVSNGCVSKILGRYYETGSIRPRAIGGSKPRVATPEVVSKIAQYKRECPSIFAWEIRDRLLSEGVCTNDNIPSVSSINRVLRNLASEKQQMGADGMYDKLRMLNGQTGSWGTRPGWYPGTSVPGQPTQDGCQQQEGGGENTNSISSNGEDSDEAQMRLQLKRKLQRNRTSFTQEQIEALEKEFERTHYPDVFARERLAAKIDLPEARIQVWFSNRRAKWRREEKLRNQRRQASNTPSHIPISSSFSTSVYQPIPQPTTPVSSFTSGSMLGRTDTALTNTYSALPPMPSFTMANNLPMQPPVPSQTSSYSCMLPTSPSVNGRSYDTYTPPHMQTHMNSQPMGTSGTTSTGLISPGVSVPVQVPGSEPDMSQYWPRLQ
Method in brief: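 Multiplexed cis-reporter HepG2 system; 24 h treatment; reporter mRNA read by RT-PCR/CE fluorescence; bidirectional fit vs DMSO.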

[12] = ATG_PXRE_CIS: Attagene CIS-FACTORIAL HepG2 Assay for human Pregnane X Receptor Element (PXRE) (AID 2282957); details: HepG2 Attagene CIS-FACTORIAL PXRE reporter, mRNA; actives raise or lower the signal
Method in brief: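 HepG2 cells transiently transfected with cis-regulated multiple reporter transcription units; endogenous factor activity measured as reporter mRNA 24 h after dosing. RT-PCR, fluorescent primer extension, HpaI digestion, capillary electrophoresis; bidirectional fit versus DMSO baseline.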

[13] = ATG_PPRE_CIS: Attagene CIS-FACTORIAL HepG2 Assay for human Peroxisome Proliferator-activated Response Element (PPRE) (AID 2282958); details: HepG2 PPRE cis-element reporter, Attagene transcription factor profiling; actives raise or lower the signal
Method in brief: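 HepG2 cells are transiently transfected with multiplexed cis-promoter reporter units to report endogenous PPAR activity. After 24 h dosing, reporter mRNA is read by RT-PCR and capillary electrophoresis. Fitting is bidirectional against DMSO.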

[14] = ATG_RORE_CIS: Attagene CIS-FACTORIAL HepG2 Assay for human RAR-related Orphan Receptor Element (RORE) (AID 2282959); details: HepG2 Attagene cis-factorial RORE reporter, mRNA; actives raise or lower the signal
Method in brief: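 HepG2 cells carrying transiently transfected cis-regulated reporter units; RORE-driven reporter mRNA quantified 24 h post-dosing by RT-PCR, 6-FAM primer extension, HpaI digestion and capillary electrophoresis. Bidirectional fit versus DMSO.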

[15] = ATG_Sox_CIS: Attagene CIS-FACTORIAL HepG2 Assay for human SRY-box transcription factor (SOX) (AID 2282960); details: HepG2 Attagene cis-factorial SOX reporter, mRNA; actives raise or lower the signal
Method in brief: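 HepG2 cells transiently transfected with multiple cis-regulated reporter units, then dosed for 24 h. Reporter mRNA quantified by RT-PCR, fluorescent labelling, HpaI digestion and capillary electrophoresis; bidirectional fit versus DMSO.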

[16] = molecular target: Transcription factor Sp1 (Homo sapiens) (UniProt P08047); test: ATG_Sp1_CIS: Attagene CIS-FACTORIAL HepG2 Assay for human Specificity Protein 1 (Sp1) (AID 2282961); details: HepG2 Sp1 cis-reporter transcription, actives raise or lower the signal
Chain of Transcription factor Sp1 (Homo sapiens) (P08047 whole entry, looked up): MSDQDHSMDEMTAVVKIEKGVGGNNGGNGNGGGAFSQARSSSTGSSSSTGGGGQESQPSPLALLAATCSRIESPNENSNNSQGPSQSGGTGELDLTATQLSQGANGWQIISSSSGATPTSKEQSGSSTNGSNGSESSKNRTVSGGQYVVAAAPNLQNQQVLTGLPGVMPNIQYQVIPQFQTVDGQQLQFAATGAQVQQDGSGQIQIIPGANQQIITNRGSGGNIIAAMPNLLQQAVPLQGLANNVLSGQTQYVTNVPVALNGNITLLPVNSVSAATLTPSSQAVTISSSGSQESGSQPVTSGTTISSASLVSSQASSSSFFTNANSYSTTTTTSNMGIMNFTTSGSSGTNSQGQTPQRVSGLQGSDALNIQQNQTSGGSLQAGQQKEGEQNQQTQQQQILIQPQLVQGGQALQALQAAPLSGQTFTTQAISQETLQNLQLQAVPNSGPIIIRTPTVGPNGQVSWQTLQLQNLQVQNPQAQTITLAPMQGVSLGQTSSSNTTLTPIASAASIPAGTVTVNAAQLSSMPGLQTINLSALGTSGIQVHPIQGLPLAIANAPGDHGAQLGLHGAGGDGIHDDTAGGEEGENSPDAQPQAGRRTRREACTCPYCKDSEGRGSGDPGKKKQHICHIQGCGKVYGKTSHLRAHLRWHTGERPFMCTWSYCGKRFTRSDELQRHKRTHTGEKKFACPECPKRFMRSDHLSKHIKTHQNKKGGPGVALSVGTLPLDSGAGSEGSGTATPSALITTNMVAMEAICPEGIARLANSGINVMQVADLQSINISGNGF
Method in brief: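 HepG2 cells transiently transfected with multiplexed cis-regulated reporter constructs, chemical exposure 24 h. Reporter mRNA quantified by RT-PCR with capillary electrophoresis; bidirectional fit relative to DMSO.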

[17] = ATG_SREBP_CIS: Attagene CIS-FACTORIAL HepG2 Assay for human Sterol Regulatory Element Binding (SREBP) (AID 2282962); details: HepG2 Attagene cis-factorial SREBP reporter, mRNA; actives raise or lower the signal
Method in brief: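 mRNA induction of transfected cis-promoter reporters in HepG2 cells, 24 h post-dose. Detection: RT-PCR with 6-FAM-labelled products, HpaI digest, capillary electrophoresis. DMSO served as negative control and baseline.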

[18] = molecular target: Signal transducer and activator of transcription 3 (Homo sapiens) (UniProt P40763); test: ATG_STAT3_CIS: Attagene CIS-FACTORIAL HepG2 Assay for human Signal Transducer and Activator of Transcription 3 (STAT3) (AID 2282963); details: HepG2, Attagene cis-factorial STAT3 reporter transcription; actives raise or lower the signal
Chain of Signal transducer and activator of transcription 3 (Homo sapiens) (P40763 whole entry, looked up): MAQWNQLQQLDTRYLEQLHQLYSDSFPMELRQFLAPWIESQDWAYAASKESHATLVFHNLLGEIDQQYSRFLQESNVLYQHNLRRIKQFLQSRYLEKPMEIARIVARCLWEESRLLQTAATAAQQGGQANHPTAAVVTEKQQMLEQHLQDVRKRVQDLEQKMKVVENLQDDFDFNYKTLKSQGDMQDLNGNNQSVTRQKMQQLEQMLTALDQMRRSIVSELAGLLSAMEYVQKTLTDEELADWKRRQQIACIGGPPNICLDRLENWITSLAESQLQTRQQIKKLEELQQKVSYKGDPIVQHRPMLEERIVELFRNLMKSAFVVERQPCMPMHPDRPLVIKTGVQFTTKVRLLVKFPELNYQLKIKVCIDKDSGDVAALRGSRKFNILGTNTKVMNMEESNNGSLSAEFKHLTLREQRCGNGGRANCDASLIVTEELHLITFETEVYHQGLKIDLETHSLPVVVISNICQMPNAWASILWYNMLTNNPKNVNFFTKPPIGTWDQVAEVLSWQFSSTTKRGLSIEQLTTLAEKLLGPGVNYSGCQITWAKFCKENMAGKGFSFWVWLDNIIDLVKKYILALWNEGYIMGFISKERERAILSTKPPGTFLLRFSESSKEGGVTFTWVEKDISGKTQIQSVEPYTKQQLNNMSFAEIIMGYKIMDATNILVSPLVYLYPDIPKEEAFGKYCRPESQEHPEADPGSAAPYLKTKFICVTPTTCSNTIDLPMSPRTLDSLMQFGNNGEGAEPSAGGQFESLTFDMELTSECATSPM
Method in brief: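 HepG2 cells transiently transfected with cis-element-driven multiple reporter transcription units; after 24 h chemical exposure, reporter mRNA measured by RT-PCR, 6-FAM primer-extension labelling, HpaI digestion and capillary electrophoresis. Bidirectional fitting versus DMSO baseline.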

[19] = ATG_TA_CIS: Attagene CIS-FACTORIAL HepG2 Assay for human TA Basal Promoter (AID 2282964); details: HepG2 Attagene CIS-factorial TA basal promoter reporter; actives raise or lower the signal
Method in brief: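 Transfected HepG2, 24 h compound exposure; RNA → RT-PCR → FAM primer extension → HpaI cut → CE fluorescence. Gain/loss-of-signal fitted against DMSO negative control. Background-control readout.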

Measured: AC50

CC(C)(C)N
inactive: all assays above

COC(OC)(C(=O)c1ccccc1)c1ccccc1
active: [9] 43.5 µM | [10] 3.88 µM | [11] 66 µM | [12] 2.19 µM
not listed: [14] | [17]
inactive: all other assays above

c1ccc2c(c1)[nH]c1ccccc12
active: [12] 9.54 µM
not listed: [14]
inactive: all other assays above

CCC(=O)C1CC(C(C)C)CC=C1C (stereo unspecified)
active: [12] 4.33 µM
not listed: [18] | [19]
inactive: all other assays above

CCCCC(CC)COC(=O)/C=C/c1ccc(OC)cc1 (stereo unspecified)
active: [12] 39.4 µM
not listed: [17]
inactive: all other assays above

OCCCc1ccccc1
inactive: all assays above

Oc1ccc(-c2ccccc2)c(Cl)c1
active: [6] 8.12 µM | [9] 52.9 µM | [13] 33.4 µM | [18] 54.5 µM
not listed: [14]
inactive: all other assays above
